# Screens as filed in PubChem.
# TSHR antagonist = Antagonists of the Thyroid Stimulating Hormone Receptor: HTS campaign | actives 0.2% (n = 330,000) | Thyrotropin receptor (Homo sapiens), P16473 | TSHR-expressing cells, TSH-stimulated cAMP HTRF, 2 h; stronger effect = lower value | activity change, negative = inhibition, % at 11.5 µM | AID 504810, 2011;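 active = activity change below a set negative limit, meaning inhibition stronger than a set level, cut at about -70% in these data; inconclusive = activity change between two set negative limits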; also: % is scaled to controls: 0 for no effect and ±100 for the full control effect
#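 TSHR-expressing cells, 200/well, pre-treated with compound, then stimulated with EC80 TSH (4nM final) for 2 hours at 37 deg C. cAMP measured by competitive HTRF: anti-cAMP cryptate antibody in lysis buffer plus cAMP-d2, read after 30 minutes at room temperature.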
# D3 ag = qHTS of D3 Dopamine Receptor Agonist: qHTS. max activation, %. D3R DiscoveRx beta-arrestin cells, luminescence, 90 min. actives 0.58% (n = 410,000); in the data active = max activation above about 30%; also: 0% is about no effect
#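 Agonist-mode cell screen: cells plated at 1500/well and incubated overnight at 37 °C, then exposed to library compounds for 90 min at 37 °C. Detection reagent was added for 30–60 min at room temperature, and luminescence was read.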
# B2AR arrestin = qHTS assay of beta-arrestin-biased ligands of beta2-adrenergic receptor; Beta-2 adrenergic receptor (Homo sapiens), P07550; beta-arrestin recruitment to beta2AR, cell-based reporter; Potency, µM (highest dose often 46.1 µM), for inactives: top-dose activation, hits mostly activators; actives 0.02% (n = 330,000); active = well fitted activation curve with a large enough effect; inconclusive = small, poorly fitted or top-dose-only effect;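 also: potency is read from the fitted curve at half-maximal effect; 0% = DMSO controls and full agonism = EC100 isoproterenol or metaproterenol; nearly all actives have a fitted effect of over 65% in size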
# Target sequence (P07550 whole entry, looked up): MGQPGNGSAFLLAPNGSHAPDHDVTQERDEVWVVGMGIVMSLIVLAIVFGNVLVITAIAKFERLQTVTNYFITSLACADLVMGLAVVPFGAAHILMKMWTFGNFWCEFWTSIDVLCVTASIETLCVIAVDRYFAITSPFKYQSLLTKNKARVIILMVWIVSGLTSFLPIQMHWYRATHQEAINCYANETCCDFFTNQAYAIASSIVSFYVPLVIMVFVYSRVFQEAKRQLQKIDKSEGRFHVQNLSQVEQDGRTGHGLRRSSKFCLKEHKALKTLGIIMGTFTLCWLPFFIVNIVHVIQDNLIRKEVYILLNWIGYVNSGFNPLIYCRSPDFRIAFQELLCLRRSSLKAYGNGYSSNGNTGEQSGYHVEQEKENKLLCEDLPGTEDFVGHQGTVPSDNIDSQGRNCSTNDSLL
# DRD3 antagonist = qHTS of D3 Dopamine Receptor Antagonist: qHTS. D(3) dopamine receptor (Homo sapiens), P35462. D3R cells, DiscoveRx beta-arrestin luminescence, antagonist mode; stronger effect = lower value. max response, negative = inhibition, %. actives 2.5% (n = 360,000). AID 652054, 2013; in the data active = max response below about -50%; inconclusive = no clear call, values can overlap the other calls; also: % is scaled to controls: 0 for no effect and ±100 for the full control effect
#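 Cells plated overnight at 1500 cells/well, then exposed to library compounds with dopamine controls for 90 minutes at 37 degrees C. DiscoveRx reagent added for 30–60 minutes at room temperature; luminescence read, quantitative HTS format.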
# * hit, by the source's call; ? = inconclusive; / = no result given; ! = not confirmed by another sample. The list is not random: actives were taken first. Their share in the collection is about 2.9%.
SMILES,TSHR antagonist,D3 ag,B2AR arrestin,DRD3 antagonist
O=C1c2[nH]nc(-c3ccccc3O)c2C(c2ccc(Cl)cc2)N1CCc1ccccc1 (stereo not given),/,10,/,/
Cn1cc(C(=O)[C@@H]2CCc3nc[nH]c3C2)c2ccccc21,/,-11,/,/
COc1cccc(OCc2cc(C(=O)N3CCN(c4ccccc4OC)CC3)no2)c1,-21,-19,0%,-63*
Cc1ccccc1-c1noc(-c2ccc(N3CCCC3)c([N+](=O)[O-])c2)n1,/,-3,/,/
Cc1ccc(-n2c(Cc3cccn3C)nnc2SCC(=O)Nc2ccc3c(c2)OCO3)cc1,-4,79*,0%,50
COc1cccc(OCc2ccc(Cn3nc(NC(=O)NCCc4ccc(OC)c(OC)c4)c4ccccc43)cc2)c1,/,-22,/,-108*
Cc1cc(C)c(S(=O)(=O)/N=C2\C=C(NS(=O)(=O)c3ccccc3)C(=O)c3ccccc32)c(C)c1,-15,-7,0%,-13
Cc1cccc(C)c1NC(=O)CN(Cc1ccc(Br)cc1)S(=O)(=O)c1ccccc1,/,-12,/,/
CCC(=O)Nc1ccccc1-c1nc2ccccc2n(C(CC)C(=O)Nc2cccc(C(C)=O)c2)c1=O (stereo not given),/,-14,/,/
Cc1ccccc1C(=O)N1CCN(c2ccc(NC(=O)c3ccc([N+](=O)[O-])o3)cc2)CC1,-17,-9,0%,-72*
N#CCCOC1(C#CCN2CCCC2)CCCCC1,-3,22,-1%,-88*
COc1cc(OC)c(NC(=S)Nc2cccc(C(C)=O)c2)cc1Cl,-15,-10,0%,-60*
O=C(O)C1C2C=CC(C2)C1C(=O)NCc1ccco1 (stereo not given),5,-1,0%,5
Cc1c(NC(=O)CSc2nc3ccccc3[nH]2)c(=O)n(-c2ccccc2)n1C,-3,7,0%,-78*
CCCn1c(CNC(=O)c2ccccc2)nc2ccccc21,7,-9,0%,-79*
CC1(C(=O)Nc2ccc(F)cc2F)CCN1C(=O)Cc1ccc(Cl)cc1Cl (stereo not given),/,78*,/,16
COc1cccc(NC(=O)OCCN2CCN(Cc3ccccc3)CCC2=O)c1,-4,44*,0%,19
CC[C@H](C)Cc1cn([C@@H](CCCN=C(NC(=O)OC(C)(C)C)NC(=O)OC(C)(C)C)C(=O)NCCCCCCCCCCC(=O)N2CCN(C(=O)OC(C)(C)C)CC2)nn1,48,-9,0%,26
O=C(Nc1ccccc1F)c1csc(COCCO)n1,/,-24,/,-134*
CC[n+]1ccc(C)c2cc(P(=O)(c3ccccc3)c3ccccc3)ccc21,6,-28,0%,-58*
O=C(c1cc(Cl)cc(Cl)c1)N1CCC(=O)N([C@H](COCc2ccccc2)Cc2ccccc2)CC1,/,29,/,8
Nc1nonc1-c1noc(-c2ccccc2)n1,-1,-4,0%,-63*
CCOC(=O)c1sc2ccccc2c1OC(=O)c1ccc(C)cc1,-7,35*,0%,43
C/C(=C\C(=O)c1ccccc1)Nc1ccc(Cl)c(Br)c1,/,4,/,-55*
C=CCc1ccc(OCCCCN2CC(C)CC(C)C2)c(OC)c1 (stereo not given),6,-23,0%,-105*
SMILES,TSHR antagonist,D3 ag,B2AR arrestin,DRD3 antagonist
Cc1nn2c(=O)cc(COC(=O)C(c3ccccc3)c3ccccc3)nc2s1,/,6,/,/
Oc1ccccc1/C=N/Nc1nc2ccccc2o1,-11,-1,14µM*,-5
COc1ccc(NC(=O)c2cc(S(=O)(=O)N3CCCCC3)cn2C)cc1Cl,/,49*,/,/
COc1ccc(-c2cn3nc(N4CCCC(C(=O)Nc5cc(C)cc(C)c5)C4)sc3n2)cc1 (stereo not given),/,7,/,/
C=C1C(=C/C=C2\CCC[C@]3(C)[C@@H]([C@H](C)CCCC(C)C)CC[C@@H]23)C[C@@H](O)C[C@@H]1O,/,0,/,/
COC(=O)Cc1c(C)c2ccc(O)c(CN3CCCC(C)C3)c2oc1=O (stereo not given),6,-8,-1%,-54*
Cc1cccc(Cn2c(SCc3ccc(C(=O)NCCc4ccccc4)cc3)nc3cccnc32)c1,/,-35,/,/
CSc1ccccc1OCc1cc(C(=O)N2CCc3c(Cl)cccc3C2)no1,-4,32*,0%,9
Cc1ccc(N2C(=O)CCSC23C(=O)N(Cc2ccccc2)c2ccccc23)cc1 (stereo not given),/,5,/,/
Cc1ccccc1C(=O)N1CCCCC1CCN1CCCCC1 (stereo not given),/,-5,/,/
COC(=O)c1cccc(C(=O)Nc2ccc(F)cc2)n1,-1,-2,0%,-62*
O=C(Nc1ccccc1)NC(Cc1ccc(O)cc1)C(=O)O (stereo not given),15,22,0%,-65*
CC(C)Nc1nc(NC(C)C)nc(N(C)N)n1,7,-10,4%,-53*
Cc1ccc2[nH]c3c(c2c1)CCCC3=O,16,0,0%,13
CCOC(=O)c1c(N)n(-c2ccc(Cl)c(Cl)c2)c2nc3ccccc3nc12,/,-1,/,/
COc1cc(CNc2ccc3[nH]c(=O)[nH]c3c2)ccc1OCc1ccc(F)cc1Cl,-9,35*!,0%,17
CCOC(=O)C1Nc2c(F)cc(C)cc2C2c3ccccc3CC12 (stereo not given),/,-16,/,-54*
O=C(Nc1ccc(Cl)cc1Cl)c1cccc(N2C(=O)C=CC2=O)c1,14,-6,-1%,-85*
CCC(C(=O)Nc1cc(F)ccc1F)n1nc(C)c2c(C)n(-c3ccc(C)cc3)nc2c1=O (stereo not given),-1,59*!,0%,31
CSc1nsc(/C=C/Nc2ccc(O)cc2C)c1C#N,-3,-3,-1%,-55*
CCn1c(N2CCN(S(=O)(=O)c3ccc(Cl)cc3)CC2)nc2ccccc21,-16,44*,0%,13
CCOC(=O)/C(=C\c1cccnc1)C(=O)c1cc(C(C)=O)c(Nc2ccccc2)s1,-37,-30,0%,-130*
O=C(Cn1cnc2c(NCc3ccccc3)ncnc21)N1CCN(c2ccccn2)CC1,-2,3,0%,18
Cc1ccc(C)c(NC(=O)CSc2nc3nccnc3c(=O)n2CCc2c[nH]c3ccccc23)c1,/,4,/,/
Cn1nnc2c[n+](CC(=O)c3ccc(Cl)cc3)cc(Br)c21,?,-7,0%,-29
Cc1ccc(S(=O)(=O)N2[C@@H](c3ccccc3F)C(C(=O)O)=CC[C@H]2c2ccc(Cl)c(Cl)c2)cc1,-92*,-21,0%,-7
O=S(=O)(/C(=C/c1ccc(C(F)(F)F)cc1)c1nc2ccccc2[nH]1)c1ccccc1,-34,-29,0%,-77*
O=c1ccc2ccccc2c2ccccc12,/,-11,/,-79*
C[C@@H]1CN([C@@H](C)CO)C(=O)CCCn2nncc2CO[C@@H]1CN(C)C(=O)CCC(F)(F)F,/,-3,/,20
